From ChEMBL document CHEMBL3988442, “University of Dundee, Small-Polar-MMV Screening Library” (2021) come the findings set out here.

Common to all, as to set-up: scale not given: direction of the effect not stated beside the values
Assay [1] deals with Protein translocase subunit SecA (Escherichia coli (strain K12)) (UniProt P10408). Nature of the assay: Assay to Identify E. coli SecA ATPase Inhibitors. Format: functional. Particulars: 30 µM.
Assay [2] has as its target T1, Ubiquitin-activating enzyme e1, putative (Leishmania donovani (strain BPK282A1)) (UniProt E9BSI1).
T1 sequence (whole entry): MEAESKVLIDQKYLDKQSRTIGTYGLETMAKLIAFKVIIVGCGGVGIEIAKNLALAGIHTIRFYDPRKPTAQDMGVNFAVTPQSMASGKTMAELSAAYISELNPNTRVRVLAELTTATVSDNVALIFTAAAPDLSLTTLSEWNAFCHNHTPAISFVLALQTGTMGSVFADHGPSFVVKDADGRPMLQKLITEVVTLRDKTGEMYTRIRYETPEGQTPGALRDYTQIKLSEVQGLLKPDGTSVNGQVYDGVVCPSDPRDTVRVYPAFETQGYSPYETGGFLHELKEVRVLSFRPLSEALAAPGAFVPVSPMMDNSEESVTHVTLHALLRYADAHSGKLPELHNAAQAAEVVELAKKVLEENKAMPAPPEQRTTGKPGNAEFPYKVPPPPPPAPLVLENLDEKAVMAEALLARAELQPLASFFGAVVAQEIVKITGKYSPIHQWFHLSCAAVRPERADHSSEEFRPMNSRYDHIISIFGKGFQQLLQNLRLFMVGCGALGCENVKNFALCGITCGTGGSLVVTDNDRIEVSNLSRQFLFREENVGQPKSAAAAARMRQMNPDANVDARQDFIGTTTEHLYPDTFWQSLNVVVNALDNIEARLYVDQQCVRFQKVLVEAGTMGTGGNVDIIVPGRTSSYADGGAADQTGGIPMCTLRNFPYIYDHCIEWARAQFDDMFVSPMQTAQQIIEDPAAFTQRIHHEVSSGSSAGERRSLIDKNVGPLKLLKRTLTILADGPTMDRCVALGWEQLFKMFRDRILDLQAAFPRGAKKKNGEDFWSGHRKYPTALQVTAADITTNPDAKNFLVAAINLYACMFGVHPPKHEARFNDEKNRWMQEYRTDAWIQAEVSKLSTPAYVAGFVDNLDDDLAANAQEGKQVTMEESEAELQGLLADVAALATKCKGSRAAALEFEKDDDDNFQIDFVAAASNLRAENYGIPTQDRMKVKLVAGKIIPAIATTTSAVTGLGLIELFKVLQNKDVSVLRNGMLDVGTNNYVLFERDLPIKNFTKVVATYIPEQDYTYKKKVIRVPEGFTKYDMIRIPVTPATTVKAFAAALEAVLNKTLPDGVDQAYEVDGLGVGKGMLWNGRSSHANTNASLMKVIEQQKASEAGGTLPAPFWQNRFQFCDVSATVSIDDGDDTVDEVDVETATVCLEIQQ
Put plainly: Leishmania donovani Ubiquitin Activating Enzyme (LdE1). Particulars: 30 µM. In kind it is functional.

The target of assay [3] is AMP-activated protein kinase, AMPK (Homo sapiens) (UniProt P54646+O43741+P54619+Q9UGJ0+Q9Y478+Q13131+Q9UGI9). Nature of the assay: AMP-dependent Kinase enzyme assay. An in vitro enzyme assay that detects ADP turnover that is directly proportional to AMPK activity. This uses naive AMPK that is activated during the assay with MK-8722. Format: functional. Particulars: 30 µM.

Assay [4] concerns the target Sialic acid-binding Ig-like lectin 9 (Homo sapiens) (UniProt Q9Y336). Nature of the assay: Hs-Siglec9 ALPHAscreen SOP 20170721. The note with it: 10 µM. For orientation: Alpha assays give light when donor and acceptor beads are brought close together.
The test system of assay [5] is Trypanosoma cruzi. Put plainly: Trypanosoma cruzi phosphomannomutase and mannose-1-phosphate guanylyltransferase assay. Particulars: 10 µM. Format: functional.
The target in assay [6] is T2, Arginase-2, mitochondrial (Homo sapiens) (UniProt P78540).
T2 sequence (whole entry): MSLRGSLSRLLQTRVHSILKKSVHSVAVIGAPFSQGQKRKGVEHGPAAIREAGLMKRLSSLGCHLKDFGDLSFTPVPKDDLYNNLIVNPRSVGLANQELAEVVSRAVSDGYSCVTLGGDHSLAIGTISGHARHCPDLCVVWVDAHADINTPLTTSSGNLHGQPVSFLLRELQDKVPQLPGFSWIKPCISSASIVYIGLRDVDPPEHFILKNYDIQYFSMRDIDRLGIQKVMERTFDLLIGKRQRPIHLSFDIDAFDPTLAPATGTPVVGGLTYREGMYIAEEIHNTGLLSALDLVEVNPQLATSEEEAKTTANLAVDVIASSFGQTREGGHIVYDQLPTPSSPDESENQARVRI
Put plainly: in vitro enzyme assay to detect the production of urea directly proportional to the activity of Arginase II. Also: in the data most compounds retested in dose-response had high values. In kind it is functional. The note with it: 33.3 µM.

The target in assay [7] is T3, Proteasome subunit beta (Trypanosoma cruzi) (UniProt O96673).
T3 sequence (whole entry): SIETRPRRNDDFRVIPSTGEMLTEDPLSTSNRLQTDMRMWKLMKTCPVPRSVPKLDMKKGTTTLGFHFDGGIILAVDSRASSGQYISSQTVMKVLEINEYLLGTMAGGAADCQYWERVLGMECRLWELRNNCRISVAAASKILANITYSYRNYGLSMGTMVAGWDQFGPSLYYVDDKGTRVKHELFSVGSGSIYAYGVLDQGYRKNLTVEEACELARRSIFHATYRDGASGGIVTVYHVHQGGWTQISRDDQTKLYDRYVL
Put plainly: Trypanosoma cruzi proteasome chymotrypsin-like activity (TcProtChymo) assay. Also: in the data most compounds retested in dose-response had high values. Particulars: 9.37 µM. In kind it is functional.

The species entered for assay [8] is Homo sapiens. Put plainly: To identify inhibition of the IFN signalling (Jak-Stat) pathway via expression of an eGFP reporter gene under the control of an IFN-stimulated response element (ISRE) containing MxA promoter. In kind it is functional. Particulars: 30 µM. On the technique in general: Reporter assays use an easily measured gene product as a stand-in for the process of interest.

Assay [9] has as its target T4, Tyrosyl-tRNA synthetase, putative (Trypanosoma cruzi (strain CL Brener)) (UniProt Q4DSP6).
T4 sequence (whole entry): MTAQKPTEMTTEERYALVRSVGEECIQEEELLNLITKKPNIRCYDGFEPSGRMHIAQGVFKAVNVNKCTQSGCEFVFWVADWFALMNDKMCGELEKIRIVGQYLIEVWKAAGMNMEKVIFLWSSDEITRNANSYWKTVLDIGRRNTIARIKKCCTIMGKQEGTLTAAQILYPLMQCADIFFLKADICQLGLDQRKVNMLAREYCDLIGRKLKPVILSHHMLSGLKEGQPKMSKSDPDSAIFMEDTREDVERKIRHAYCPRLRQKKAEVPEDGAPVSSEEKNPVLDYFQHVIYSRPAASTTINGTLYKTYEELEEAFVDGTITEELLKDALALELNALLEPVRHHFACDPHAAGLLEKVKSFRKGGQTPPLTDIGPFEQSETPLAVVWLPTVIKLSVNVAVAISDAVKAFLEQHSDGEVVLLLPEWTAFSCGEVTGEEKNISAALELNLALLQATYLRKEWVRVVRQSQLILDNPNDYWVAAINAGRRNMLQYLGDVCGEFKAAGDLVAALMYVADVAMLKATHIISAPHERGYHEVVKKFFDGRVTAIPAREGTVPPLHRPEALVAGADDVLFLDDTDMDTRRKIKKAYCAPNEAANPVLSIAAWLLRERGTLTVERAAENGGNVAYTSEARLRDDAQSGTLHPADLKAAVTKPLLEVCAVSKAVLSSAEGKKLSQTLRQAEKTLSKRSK
Nature of the assay: Trypanosoma cruzi tyrosyl tRNA synthetase (TcYRS) _High Tyrosine SOP. Also: in the data most compounds retested in dose-response had high values. Format: functional. Particulars: 30 µM.

Assay [10] concerns the target T4, Tyrosyl-tRNA synthetase, putative (Trypanosoma cruzi (strain CL Brener)). Nature of the assay: Trypanosoma cruzi tyrosyl tRNA synthetase (TcYRS) SOP. Format: functional. The note with it: 30 µM.
The target in assay [11] is Chromo domain-containing protein 1 (Saccharomyces cerevisiae (strain ATCC 204508 / S288c) (Baker's yeast)) (UniProt P32657). Nature of the assay: ScCHD-1 Enzyme Inhibition Assay. Also: in the data most compounds retested in dose-response had high values. In kind it is functional. The note with it: 30 µM.
Chromo domain-containing protein 1 (Saccharomyces cerevisiae (strain ATCC 204508 / S288c) (Baker's yeast)), sequence (P32657 whole entry, the tested form may be a part): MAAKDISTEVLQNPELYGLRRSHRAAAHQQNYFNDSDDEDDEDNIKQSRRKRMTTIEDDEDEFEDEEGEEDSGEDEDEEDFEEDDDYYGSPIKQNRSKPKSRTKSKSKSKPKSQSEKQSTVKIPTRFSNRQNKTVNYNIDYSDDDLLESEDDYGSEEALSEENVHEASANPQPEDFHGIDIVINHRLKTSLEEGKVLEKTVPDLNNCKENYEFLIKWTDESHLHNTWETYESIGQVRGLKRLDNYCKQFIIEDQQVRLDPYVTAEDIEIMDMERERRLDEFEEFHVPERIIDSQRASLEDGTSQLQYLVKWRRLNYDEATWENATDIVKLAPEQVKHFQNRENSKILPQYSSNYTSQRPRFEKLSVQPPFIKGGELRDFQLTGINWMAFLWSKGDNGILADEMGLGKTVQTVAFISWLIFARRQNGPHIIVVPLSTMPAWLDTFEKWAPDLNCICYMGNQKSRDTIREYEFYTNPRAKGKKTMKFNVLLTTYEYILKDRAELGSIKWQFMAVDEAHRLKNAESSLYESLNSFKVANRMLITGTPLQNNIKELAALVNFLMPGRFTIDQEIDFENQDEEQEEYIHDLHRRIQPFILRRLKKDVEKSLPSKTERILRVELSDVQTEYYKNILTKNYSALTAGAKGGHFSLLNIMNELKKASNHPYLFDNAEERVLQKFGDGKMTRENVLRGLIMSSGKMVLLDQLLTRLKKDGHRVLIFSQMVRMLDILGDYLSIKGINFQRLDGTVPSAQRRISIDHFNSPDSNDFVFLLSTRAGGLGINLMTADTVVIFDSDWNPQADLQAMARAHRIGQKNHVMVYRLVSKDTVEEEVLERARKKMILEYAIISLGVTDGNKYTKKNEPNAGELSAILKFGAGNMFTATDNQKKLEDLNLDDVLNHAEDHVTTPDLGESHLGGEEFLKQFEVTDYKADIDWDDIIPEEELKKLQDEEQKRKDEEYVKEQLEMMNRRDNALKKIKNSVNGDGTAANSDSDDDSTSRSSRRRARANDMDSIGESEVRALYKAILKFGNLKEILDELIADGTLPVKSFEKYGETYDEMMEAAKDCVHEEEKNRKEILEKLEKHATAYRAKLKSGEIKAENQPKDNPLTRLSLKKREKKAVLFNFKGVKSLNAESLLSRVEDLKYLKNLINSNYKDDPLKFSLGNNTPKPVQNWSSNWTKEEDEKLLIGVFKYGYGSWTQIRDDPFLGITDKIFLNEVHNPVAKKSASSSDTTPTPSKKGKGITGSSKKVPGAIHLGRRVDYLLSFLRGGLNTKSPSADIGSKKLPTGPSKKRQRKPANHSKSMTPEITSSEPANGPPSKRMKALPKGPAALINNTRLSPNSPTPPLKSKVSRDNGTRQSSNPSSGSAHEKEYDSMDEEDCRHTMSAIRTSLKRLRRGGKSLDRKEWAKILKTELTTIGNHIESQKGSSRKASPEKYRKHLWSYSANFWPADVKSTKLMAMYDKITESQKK

For some of these results: Entries with a potency or affinity are not part of this list.

Sialic acid-binding Ig-like lectin 9 (Homo sapiens), sequence (Q9Y336 whole entry): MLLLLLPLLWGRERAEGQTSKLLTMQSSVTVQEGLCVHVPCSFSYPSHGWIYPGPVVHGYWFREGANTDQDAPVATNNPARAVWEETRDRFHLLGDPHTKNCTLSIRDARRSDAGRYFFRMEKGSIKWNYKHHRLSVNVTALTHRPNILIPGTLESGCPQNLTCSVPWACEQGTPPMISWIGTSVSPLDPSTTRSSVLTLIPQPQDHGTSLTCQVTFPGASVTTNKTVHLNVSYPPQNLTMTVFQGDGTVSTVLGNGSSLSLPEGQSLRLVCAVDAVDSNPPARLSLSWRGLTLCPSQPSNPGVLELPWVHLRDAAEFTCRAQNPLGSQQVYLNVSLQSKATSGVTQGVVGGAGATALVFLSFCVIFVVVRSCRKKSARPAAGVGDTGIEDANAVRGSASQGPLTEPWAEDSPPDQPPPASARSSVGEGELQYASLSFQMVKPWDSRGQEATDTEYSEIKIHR
Protein translocase subunit SecA (Escherichia coli (strain K12)), sequence (P10408 whole entry): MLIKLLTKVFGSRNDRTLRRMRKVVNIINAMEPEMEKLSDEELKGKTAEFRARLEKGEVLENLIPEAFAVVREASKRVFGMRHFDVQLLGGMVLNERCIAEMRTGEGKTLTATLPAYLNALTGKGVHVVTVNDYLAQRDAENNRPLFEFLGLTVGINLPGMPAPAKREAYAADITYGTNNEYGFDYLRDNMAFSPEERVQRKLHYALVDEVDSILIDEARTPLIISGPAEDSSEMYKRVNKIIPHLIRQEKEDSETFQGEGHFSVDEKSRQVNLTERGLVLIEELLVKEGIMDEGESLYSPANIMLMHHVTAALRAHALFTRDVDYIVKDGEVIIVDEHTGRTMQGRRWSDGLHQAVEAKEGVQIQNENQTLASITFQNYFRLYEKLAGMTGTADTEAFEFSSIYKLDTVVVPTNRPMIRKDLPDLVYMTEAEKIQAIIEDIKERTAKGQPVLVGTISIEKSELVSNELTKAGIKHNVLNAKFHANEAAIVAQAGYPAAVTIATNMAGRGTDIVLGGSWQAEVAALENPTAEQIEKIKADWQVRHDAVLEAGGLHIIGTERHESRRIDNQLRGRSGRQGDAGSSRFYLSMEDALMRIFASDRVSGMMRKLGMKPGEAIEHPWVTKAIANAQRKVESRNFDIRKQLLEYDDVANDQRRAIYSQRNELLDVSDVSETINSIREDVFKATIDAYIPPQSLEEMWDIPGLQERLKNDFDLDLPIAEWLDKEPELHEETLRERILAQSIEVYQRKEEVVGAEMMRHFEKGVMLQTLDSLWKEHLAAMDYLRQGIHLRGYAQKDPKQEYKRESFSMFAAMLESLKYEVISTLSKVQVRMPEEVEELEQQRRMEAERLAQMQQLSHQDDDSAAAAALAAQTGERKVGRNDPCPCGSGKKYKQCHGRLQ

As to `CCOc1ccccc1C(=O)NS(=O)(=O)c1ccc2c(c1)OCCCO2`, the Percent Effect is -5.62% in assay [1]; 5.26% in assay [2]; -3.19% in [3]; 0.997% in [4]; 3.08% in assay [5]; -3.24% in [6]. Moreover, the Percent Effect was 8.04% in assay [7]; 7.05% in assay [8]; -29.1% in assay [9]; -21% in assay [10]; -8.5% in assay [11].

For the compound `Cc1cccc(CN2CCc3ncnc(C)c3CC2)n1`, the Percent Effect was 1.12% in [1]; 8.22% in assay [2]; 5.73% in assay [3]; 7.82% in assay [4]; -5.75% in assay [5]; -0.798% in assay [6]. Besides, the Percent Effect in assay [7] is 13.4%; in assay [8] it was 4.7%; in [9], -1.04%; in [10], 8.64%; in assay [11] it was -4.79%.

Take `COc1ccc2c(c1)C1(CCN(Cc3ccncc3)CC1)N(C)CC2`: the Percent Effect in assay [1] is -3.01%; in assay [2], 7.79%; in assay [3], 2.38%; in [4], 7.8%; in [5], -3.06%; in assay [6], 0.645%. Besides, the Percent Effect is 14.4% in assay [7]; -6.76% in assay [8]; 0% in assay [9]; 3.85% in [10]; -8.34% in assay [11].

For `CCO[C@@H]1CC[C@H]2[C@H]1OCCN2C(=O)C1CCOCC1`, the Percent Effect in assay [1] was -5.85%; in [2] it was 21.6%; in assay [3], -7.07%; in assay [4] it was 5.16%; in assay [5], 3.32%; in [6] it was 3.33%. Also, the Percent Effect in [7] is 18.2%; in [8], 2.97%; in [9], 10.9%; in assay [10], 1.22%; in assay [11], -4.28%.

Turning to `CCc1nccn1C1CCCN(C(=O)c2ccc3[nH]c(=O)[nH]c3c2)C1` (stereo unspecified), the Percent Effect in assay [1] is -10.8%; in assay [2], 7.79%; in [3], -15.1%; in assay [4], 18.9%; in assay [5], 8.24%; in assay [6], 2.85%. Further, the Percent Effect in assay [7] is 5.41%; in assay [8], 14.2%; in [9], 8.74%; in assay [10] it was 21.9%; in [11], -4.1%.

On to `CC(C)c1cnc(CNc2c(F)cccc2-n2cccn2)o1`, for which the Percent Effect in assay [1] is 1.05%; in assay [2], -1.39%; in [3], -3.66%; in [4] it was 6.14%; in assay [5] it was 1.26%; in assay [6], 12.4%. Moreover, the Percent Effect is 11.2% in [7]; -14.6% in assay [8]; -1.05% in assay [9]; 0% in assay [10]; 0.741% in assay [11].

In the case of `Cc1cc(CN2CC[C@H]3C(=O)N(c4ccccc4)CCO[C@H]3C2)no1`, the Percent Effect in assay [1] is -3.31%; in assay [2] it was 21.3%; in assay [3], 1.48%; in assay [4] it was -6.56%; in assay [5], -4.92%; in assay [6] it was -2.1%. The Percent Effect in [7] is 8.37%; in assay [8], 19.1%; in assay [9], 2.13%; in assay [10], 11.5%; in assay [11] it was -1.25%.

With `O=C([C@@H]1C[C@@H]2CCN(CCc3ccccc3)C[C@H]2O1)N1CCCC1`, the Percent Effect in assay [1] is 1.08%; in [2], 8%; in assay [3] it was 15%; in assay [4], -9.77%; in assay [5], -7.09%; in assay [6] it was 8.62%. For the same compound, the Percent Effect in assay [7] is 14.7%; in assay [8], -9.49%; in assay [9], 4.25%; in [10], 8.97%; in assay [11] it was 0.575%.

For `CCN1CCN(c2ccc(F)cc2C(C)NCc2ccncc2)CC1` (stereo unspecified), the Percent Effect is -5.73% in assay [1]; 0% in assay [2]; -10.3% in assay [3]; -1.77% in assay [4]; -2.25% in [5]; -3.72% in assay [6]. The Percent Effect is 9.7% in assay [7]; 6.08% in assay [8]; 3.23% in [9]; 6.17% in assay [10]; -0.559% in [11].

Regarding `Cc1cc(C(=O)N2C[C@@H]3COC[C@]3(COCc3cccnc3)C2)no1`, the Percent Effect in [1] was -2.45%; in [2], 33.8%; in assay [3], 4.4%; in assay [4] it was -2.26%; in assay [5], -3.45%; in assay [6], 3.23%. The Percent Effect in assay [7] is 7.31%; in assay [8], 4.17%; in assay [9], -2.12%; in [10], 8.97%; in assay [11], -5.95%.

Regarding `NC(=O)N1CC[C@H](O)[C@@H]1Cc1cccnc1`, the Percent Effect in assay [1] is -2.51%; in [2] it was 2.7%; in assay [3] it was 6.84%; in assay [4] it was -5.75%; in assay [5], -9.48%; in assay [6] it was 4.78%. Besides, the Percent Effect was 24% in [7]; 5.65% in assay [8]; 0% in assay [9]; 7.69% in assay [10]; -2.76% in assay [11].
